Shown are actives, neighbours in structure and some others; about 7.2% of the full set was active somewhere.
ERK AVP inh – inhibitors of vasopressin-stimulated ERK signaling pathway; HEK293-V1b, vasopressin-stimulated pERK AlphaScreen; Potency, µM (top dose mostly 57.5 µM), for inactives: at the highest dose activity, negative = inhibition, hits mostly inhibitors; 72,000 compounds, 0.99% hits; note: % is set by controls: 0 for no effect and ±100 for the full control effect; nearly all actives have a fitted effect of over 55% in size
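Overnight-seeded V1b-HEK293 cells in 1% FBS got compound, then vasopressin (25 nM final, 5 min, 37C), then lysis buffer. AlphaScreen detection of phospho-ERK; activity normalized to basal and full-stimulation controls.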
TSHR ag – agonists of human thyroid stimulating hormone receptor | HEK293-CNG-TSHR cells (CNG channel as cAMP sensor), membrane potential dye, cAMP | Potency, µM (highest dose often 57.1 µM), for the others: top-dose activation, most hits filed as activators | P16473 | 73,000 compounds, 0.48% hits; active = well fitted activation curve with a large enough effect in the main read-out, with a control signal flat, not every such curve was filed as active; inconclusive = small, poorly fitted or top-dose-only effect, or a change in a side signal; inactive = no such curve, though single readings can be large or run the other way; % of control where 0% means no effect;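 note: the control signal comes from parental cells without the receptor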
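HEK 293 cells stably expressing TSHR and a cAMP-gated CNG channel; parental CNG-only cells as counterscreen. Cells preloaded 60 min with membrane potential dye plus 100 uM RO 20-1724, then compound 30 min; fluorescence read at 590 nm.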
Tau filament bind – binders of human tau filaments; recombinant tau filaments, thioflavin S fluorescence, 15 h; filaments grown with octadecylsulfate alongside compound; Potency, µM (doses to about 57.1 µM), for inactives: at the highest dose activity change, negative = inhibition; 71,000 compounds, 2% hits; AID 596;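 note: % is set by controls: 0 for no effect and ±100 for the full control effect; actives lower thioflavin S fluorescence by blocking filaments or displacing dye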
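ThS-based fibril read: tau 1 uM final, inducer ODS 30 uM final, 37 C for 15 h, ex 450/em 510 nm.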
HEK293 cAMP cs – parental HEK293 cAMP activation (counter-screen). parental HEK293 CNG cAMP sensor, membrane potential fluorescence. Potency, µM (series often up to 57.1 µM), inactives show at the highest dose activation, hits mostly activators. 73,000 compounds, 2.5% hits; note: % of control where 0% means no effect; nearly all actives have a fitted effect of over 55% in size
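Parental HEK 293 cells stably expressing a modified CNG channel (no TSHR) report cAMP rise as membrane depolarization. Membrane potential dye with 100 uM RO 20-1724 was loaded for 60 min at room temperature, then compound added for 30 min; fluorescence read at 590 nm.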
PK Bst – modulators of Bacillus stearothermophilus pyruvate kinase | purified pyruvate kinase, luminescence ATP production; ribose 5-phosphate activator present at AC10 | Potency, µM | 51,000 compounds, 1.2% hits; in the data active = potency below about 11 µM; inconclusive = mostly about 12 µM to 25 µM;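 the screen sought inhibitors and activators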;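 note: scaled between full activation by ribose 5 phosphate and full inhibition by luteolin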
Luciferase inh – inhibitors of firefly luciferase | purified firefly luciferase, luminescence, 8 min | Potency, µM (highest dose often 57.1 µM), for the others: at the top dose activity change, negative = inhibition, actives largely listed as inhibitors | 72,000 compounds, 2.2% hits | AID 411; note: % is set by controls: 0 for no effect and ±100 for the full control effect; nearly all actives have a fitted effect of over 40% in size
Target sequence (P08659 whole entry, looked up): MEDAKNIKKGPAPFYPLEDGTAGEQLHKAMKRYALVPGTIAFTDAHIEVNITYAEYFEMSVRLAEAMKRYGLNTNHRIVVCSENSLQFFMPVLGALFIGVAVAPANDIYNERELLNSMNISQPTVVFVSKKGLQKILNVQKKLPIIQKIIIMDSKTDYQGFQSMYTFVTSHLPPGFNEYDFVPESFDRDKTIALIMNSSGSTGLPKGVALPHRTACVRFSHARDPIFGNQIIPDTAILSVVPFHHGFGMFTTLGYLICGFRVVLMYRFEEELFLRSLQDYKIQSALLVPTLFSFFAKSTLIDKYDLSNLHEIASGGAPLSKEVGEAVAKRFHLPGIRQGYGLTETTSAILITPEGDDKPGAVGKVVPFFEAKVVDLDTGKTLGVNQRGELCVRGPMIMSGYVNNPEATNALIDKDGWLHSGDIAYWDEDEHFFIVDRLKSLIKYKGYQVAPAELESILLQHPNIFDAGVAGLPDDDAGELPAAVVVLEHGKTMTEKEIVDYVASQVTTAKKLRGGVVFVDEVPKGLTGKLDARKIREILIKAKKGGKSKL
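qHTS concentration-response profiling: light output of P. pyralis luciferase with luciferin and 10 uM ATP, imidazole buffer pH 7.2. Read by luminescence after 8-min room-temperature incubation.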
Numbers without * were called inactive; i = inactive; ? = inconclusive; · = not tested or not shown; [ ] = another dose, or the depositor's remark. Unless noted, calls come from the whole dose curve; as a rule, active = well fitted curve in the direction sought with a large enough effect; inconclusive = small, poorly fitted or top-dose-only effect, or another doubt; inactive = no such curve, though single readings can be large; an effect the other way counts as inactive or inconclusive. Potency is the fitted concentration of half-maximal effect.

SMILES	ERK AVP inh	TSHR ag	Tau filament bind	HEK293 cAMP cs	PK Bst	Luciferase inh
O=C(Nc1ccccc1)[C@@]12C[C@@H]1/C(=N/O)c1ccccc1O2	-18.2%	?	?	?	·	-0.1%
CCCC(=O)N(c1ccc(OCC)cc1)C1C=CS(=O)(=O)C1 (stereo not given)	2.6%	?	-1.4%	3.16µM*	>57	-0.8%
Cc1c(C(=O)Nc2ccccc2)sc2nc(-c3ccccc3)cn12	4.7%	?	190.4%	31.6µM*	i	-19.6%
COc1cc2cc3c4cc(OC)c(OC)cc4cc[n+]3c(C)c2cc1OC	?	-19.7%[25.6 µM]	183.5%[25.6 µM]	-2.0%[25.6 µM]	·	3.9%[25.5 µM]
O=S(=O)(/N=C(/Nc1cc(N2CCOCC2)ncn1)c1ccccc1)c1ccccc1	16.6%	9.6%	2.5%	-1.7%	·	3.16µM*
O=C(c1cn(-c2ccccc2)nc1-c1cccs1)N1CCN(c2ccccn2)CC1	?	23.9%	15.1%	6.9%	i	25.1µM*
COc1ccc(OCC2Cc3c(-c4ccccc4)nc4c(c3CO2)CN(CCOc2ccccc2)CC4)cc1 (stereo not given)	2.3%[11.5 µM]	11.3%[11.4 µM]	·	4.0%[11.4 µM]	·	·
CCC/C=C(\CCC)C(NC(=O)c1cccs1)c1ccc(C(=O)OC)cc1 (stereo not given)	29.4%	?	3.9%	12.6µM*	·	·
CCCN1C(=O)/C(=C2\SC(N3CCCCC3)=NC2=O)c2ccccc21	?	-63.2%	4.4%	-25.3%	?	15.8µM*
CCOC(=O)c1cccc(NC(=O)CSc2nc3cccnc3n2C)c1	25.1µM*	?	-6.0%	?	>57	-35.5%
COc1cccc2cc(C(=O)N3CCN(c4ncccn4)CC3)c(=O)oc12	13.1%	1.6%	-17.8%	4.6%	>57	-0.6%
C=C[C@@]1(C)C=C2CC[C@@H]3[C@](C)(CCC[C@@]3(C)C(=O)O)[C@H]2CC1	·	-13.8%	6.0%	-21.6%	·	4.0%[11.4 µM]
O=C(Nc1sc2c(c1C(=O)O)CCCCC2)c1ccco1	8.3%	8.6%	12.2%	12.2%	·	20µM*
O=c1cc(Nc2ccc3c(c2)OCCO3)[nH]c(=O)n1-c1ccc(Br)cc1	8.2%	-5.0%	11.8%	0.0%	>57	-1.0%
Cc1occc1-c1nc(-c2ccccn2)no1	-14.2%	4.0%	-6.9%	0.2%	·	12.6µM*
Cc1nn2cc(-c3ccc(Cl)cc3)nc2s1	-15.5%	-14.3%	-6.9%	8.5%	?	3.16µM*
CCNc1ncc2nc(-c3cccs3)c(=O)n(CCc3ccccc3)c2n1	?	?	170.6%	?	·	0.6%[11.4 µM]
O=S(=O)(/N=C(/Nc1cc(N2CCOCC2)ncn1)c1ccc(F)cc1)c1ccccc1	?	0.5%	10.3%	-0.8%	>57	-0.3%
COC(=O)[C@@H]1O[C@@H](SCCN)[C@@H](O)[C@H](O)[C@H]1O	23.2%[11.5 µM]	11.7%[11.4 µM]	10.8%[11.4 µM]	-4.2%[11.4 µM]	·	4.2%[11.4 µM]
CCOC(=O)c1cc(-c2ccco2)nc2c1c(C)nn2-c1ccccc1	-20.9%	3.16µM*	10µM*	17.0%	>57	0.0%
O=C(O)c1ccc(S(=O)(=O)Cc2ccccc2)cc1	17.3%	?	6.1%	3.16µM*	>57	4.5%
Cc1cccc(NC(=O)c2sc3nc(-c4ccccc4)cn3c2C)n1	-1.7%	?	93.3%	25.1µM*	>57	-5.7%
COc1ccc(Nc2nc(OC)nc(N3CCN(c4ccc(OC)cc4)CC3)n2)cc1	?	-3.4%	70.0%	-2.3%	·	-7.8%
COc1ccc(CNc2cc(-c3ccccc3Cl)ncn2)c(OC)c1	15.8µM*	?	3.6%	20µM*	·	-1.5%[2.29 µM]
Cn1nnnc1SCC(=O)Nc1ccccc1N1CCOCC1	4.6%	-2.7%	0.9%	7.8%	>57	-39.8%
SMILES	ERK AVP inh	TSHR ag	Tau filament bind	HEK293 cAMP cs	PK Bst	Luciferase inh
CC(C)c1nnc(NC(=O)c2cccs2)s1	·	-3.3%	-13.4%	5.7%	·	-13.3%
Cc1noc(C)c1-c1ccc2ncnc(NCc3ccccc3)c2c1	?	·	-0.4%	15.4%	·	4.2%[2.29 µM]
Cc1cc(NC(=O)c2oc3ccccc3c2C)ccc1-n1cnnn1	-3.6%	·	73.2%	27.7%	i	10µM*
N#Cc1nc(COc2ccccc2)oc1N1CCCCC1	-9.4%	?	6.5%	?	·	-0.4%
CCOC(=O)c1cc2sc(C)cc2n1CC(=O)N1CCc2ccccc21	12.1%	?	2.1%	7.94µM*	>57	3.1%
CCn1c(=N)c(C(=O)OC)cc2c(=O)n3ccccc3nc21	-14.3%	?	7.2%	?	>57	-34.0%
CCCc1noc2c1/C(=N\O)CC(CC(C)SCC)C2 (stereo not given)	·	25.1µM*	·	15.7%	·	·
O=C(c1cnccn1)N1CCC2(CC1)CN(c1ccncc1)C2	13.1%	0.1%	-9.3%	14.4%	·	0.4%[11.4 µM]
CCOC(=O)CCN1C(=O)[C@H]2[C@H]3[C@H](O)[C@H](O)C/C(=N/NC(=O)OCc4ccc(OC)cc4)[C@H]3CC[C@@H]2C1=O	-16.1%[11.5 µM]	-0.7%[11.4 µM]	·	-4.4%[11.4 µM]	·	-1.7%[11.4 µM]
Cc1nc2cc(NC(=O)N3c4ccccc4CC3C)ccc2n1C (stereo not given)	-9.9%	-3.0%	9.0%	-1.4%	9.47*	5.01µM*
CCCn1c(C)nc2c(N(CCOC)CCOC)nc(C)nc21	-2.7%	4.9%	-8.8%	2.5%	·	·
COCCn1c(=O)c(-c2ccc(OC)cc2)nc2cnc(N3CCNCC3)nc21	51.3%	?	80.1%	?	·	0.5%[11.4 µM]
Cc1onc(-c2ccccc2)c1C(=O)N1CCCN(C(=O)c2c(-c3ccccc3)noc2C)CC1	-7.5%	21.8%	2.5%	17.1%	>57	-0.6%
CO[C@]1(NC(=O)[C@H](C(=O)O)c2ccc(O)cc2)C(=O)N2C(C(=O)O)=C(CSc3nnnn3C)CO[C@H]21	5.6%[25.7 µM]	-1.6%[25.6 µM]	9.4%[25.6 µM]	1.9%[25.6 µM]	·	-2.0%[25.5 µM]
Cc1nc(NCc2ccccc2)c2nc(-c3ccccc3)n(CC(C)(C)CN(C)C)c2n1	12.7%	?	23.0%	?	·	·
CCOC(=O)C1=C(C)NC(=O)NC1C1CC=CCC1 (stereo not given)	-1.0%	-12.8%	0.4%	5.1%	>57	-1.2%
COc1ccc(CNc2nc(-c3ccc(N(C)C)cc3)nc3ccccc23)c(OC)c1	-13.5%	-20.0%	i	-21.1%	·	-3.7%[2.29 µM]
COC(=O)c1ccc(C(NC(=O)OCc2ccccc2)/C(I)=C/[C@@H](C)C(=O)NCc2ccc(C)o2)cc1 (stereo not given in full)	-2.1%	·	-18.5%	14.5%	·	·
CC(C)Nc1c(N)c(=O)oc2ccccc12	0.8%	1.1%	-3.0%	10.4%	>57	1.8%
Nc1nonc1-c1nc2ccccc2n1CC(=O)NC1CCCC1	2.8%	?	91.3%	6.31µM*	>57	1.6%
O=C(Nc1ccc(CN2CCOCC2)cc1)c1cc2ccccn2n1	?	-0.6%	13.1%	12.7%	·	3.98µM*
CCN1C(=C2C(=O)c3ccccc3C2=O)C=Cc2ccccc21	2.2%	11.2%	12.6µM*	11.2%	·	-11.0%
CN(C)c1ccccc1C(=O)c1ccccc1N(C)C	-6.2%	?	33.3%	?	·	25.1µM*
